# Experimental data from the supplement of paper PMC8975748.
# Where a name gives a salt, the structure may show the parent alone. ± gives the standard deviation of the averaged measurements.
# Columns and labels:
# [1] = test system: Saccharomyces cerevisiae BY4741 SeMeCo community; assay: mean cell size (pixel area) (pixels); higher = larger cells; settings: 10 µM; 24 h; SM minimal medium
# Procedure, shortened: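 Mean cell pixel area per well was determined by automated confocal microscopy with Harmony analysis of paraformaldehyde-fixed cells. The cells, a Saccharomyces cerevisiae BY4741 community of four plasmids that each complement one auxotrophy and carry a fluorescent marker, were incubated for 24 h with drug at a final 10 µM in SM medium in 384-well plates. Numbers are averaged over 3 replicates. Same SeMeCo high-content imaging drug screen: Selleck FDA-approved drugs at 10 µM, 24 h in SM medium, 384-well plates, 3 replicates.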
# [2] = test system: Saccharomyces cerevisiae BY4741 SeMeCo community; assay: z-score of subpopulation abundance vs DMSO median, subpopulation auxotrophic for M; higher = larger share of this subpopulation than in DMSO controls; settings: 10 µM; 24 h; SM minimal medium; subpopulation (auxotrophy): M
# Procedure, shortened: (§1)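 Scoring was based on each subpopulation's abundance, expressed as a z-score against the vehicle-well median. A Saccharomyces cerevisiae BY4741 community with four plasmids, each restoring one auxotrophy and encoding a distinct fluorescent protein, was pre-grown overnight to OD600 1.0, diluted to 0.3, and added at 70 µl to 384-well plates acoustically predosed with library drugs (10 µM final). It then grew 24 h in minimal SM medium before paraformaldehyde fixation and automated confocal microscopy, with single-auxotroph fluorescent strains setting thresholds and autofluorescence correction.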
# [3] = test system: Saccharomyces cerevisiae BY4741 SeMeCo community; assay: z-score of subpopulation abundance vs DMSO median, subpopulation auxotrophic for U; higher = larger share of this subpopulation than in DMSO controls; settings: 10 µM; 24 h; SM minimal medium; subpopulation (auxotrophy): U
# Procedure, shortened: as §1
# [4] = test system: Saccharomyces cerevisiae BY4741 SeMeCo community; assay: z-score of subpopulation abundance vs DMSO median, subpopulation auxotrophic for H; higher = larger share of this subpopulation than in DMSO controls; settings: 10 µM; 24 h; SM minimal medium; subpopulation (auxotrophy): H
# Procedure, shortened: as §1
# [5] = test system: Saccharomyces cerevisiae BY4741 SeMeCo community; assay: z-score of subpopulation abundance vs DMSO median, subpopulation auxotrophic for LU; higher = larger share of this subpopulation than in DMSO controls; settings: 10 µM; 24 h; SM minimal medium; subpopulation (auxotrophy): LU
# Procedure, shortened: as §1
# [6] = test system: Saccharomyces cerevisiae BY4741 SeMeCo community; assay: z-score of subpopulation abundance vs DMSO median, subpopulation auxotrophic for HM; higher = larger share of this subpopulation than in DMSO controls; settings: 10 µM; 24 h; SM minimal medium; subpopulation (auxotrophy): HM
# Procedure, shortened: as §1
# [7] = test system: Saccharomyces cerevisiae BY4741 SeMeCo community; assay: z-score of subpopulation abundance vs DMSO median, subpopulation auxotrophic for HU; higher = larger share of this subpopulation than in DMSO controls; settings: 10 µM; 24 h; SM minimal medium; subpopulation (auxotrophy): HU
# Procedure, shortened: as §1
# [8] = test system: Saccharomyces cerevisiae BY4741 SeMeCo community; assay: z-score of subpopulation abundance vs DMSO median, subpopulation auxotrophic for UM; higher = larger share of this subpopulation than in DMSO controls; settings: 10 µM; 24 h; SM minimal medium; subpopulation (auxotrophy): UM
# Procedure, shortened: as §1
# [9] = test system: Saccharomyces cerevisiae BY4741 SeMeCo community; assay: z-score of subpopulation abundance vs DMSO median, subpopulation auxotrophic for HL; higher = larger share of this subpopulation than in DMSO controls; settings: 10 µM; 24 h; SM minimal medium; subpopulation (auxotrophy): HL
# Procedure, shortened: as §1
# [10] = test system: Saccharomyces cerevisiae BY4741 SeMeCo community; assay: z-score of subpopulation abundance vs DMSO median, subpopulation auxotrophic for HLU; higher = larger share of this subpopulation than in DMSO controls; settings: 10 µM; 24 h; SM minimal medium; subpopulation (auxotrophy): HLU
# Procedure, shortened: as §1
# [11] = test system: Saccharomyces cerevisiae BY4741 SeMeCo community; assay: z-score of subpopulation abundance vs DMSO median, subpopulation auxotrophic for HUM; higher = larger share of this subpopulation than in DMSO controls; settings: 10 µM; 24 h; SM minimal medium; subpopulation (auxotrophy): HUM
# Procedure, shortened: as §1
# [12] = test system: Saccharomyces cerevisiae BY4741 SeMeCo community; assay: z-score of subpopulation abundance vs DMSO median, subpopulation auxotrophic for LUM; higher = larger share of this subpopulation than in DMSO controls; settings: 10 µM; 24 h; SM minimal medium; subpopulation (auxotrophy): LUM
# Procedure, shortened: as §1
# [13] = test system: Saccharomyces cerevisiae BY4741 SeMeCo community; assay: z-score of subpopulation abundance vs DMSO median, subpopulation auxotrophic for HLUM; higher = larger share of this subpopulation than in DMSO controls; settings: 10 µM; 24 h; SM minimal medium; subpopulation (auxotrophy): HLUM
# Procedure, shortened: as §1
# [14] = test system: Saccharomyces cerevisiae BY4741 SeMeCo community; assay: z-score of subpopulation abundance vs DMSO median, subpopulation auxotrophic for LM; higher = larger share of this subpopulation than in DMSO controls; settings: 10 µM; 24 h; SM minimal medium; subpopulation (auxotrophy): LM
# Procedure, shortened: as §1
# [15] = test system: Saccharomyces cerevisiae BY4741 SeMeCo community; assay: z-score of prototroph abundance vs DMSO median; higher = larger share of this subpopulation than in DMSO controls; settings: 10 µM; 24 h; SM minimal medium; subpopulation (auxotrophy): Prototroph
# Procedure, shortened: as §1
# [16] = test system: Saccharomyces cerevisiae BY4741 SeMeCo community; assay: z-score of subpopulation abundance vs DMSO median, subpopulation auxotrophic for L; higher = larger share of this subpopulation than in DMSO controls; settings: 10 µM; 24 h; SM minimal medium; subpopulation (auxotrophy): L
# Procedure, shortened: as §1
# [17] = test system: Saccharomyces cerevisiae BY4741 SeMeCo community; assay: z-score of subpopulation abundance vs DMSO median, subpopulation auxotrophic for HLM; higher = larger share of this subpopulation than in DMSO controls; settings: 10 µM; 24 h; SM minimal medium; subpopulation (auxotrophy): HLM
# Procedure, shortened: as §1
Structure (SMILES),mean cell size [1],z-score of subpopulation abundance [2],z-score of subpopulation abundance [3],z-score of subpopulation abundance [4],z-score of subpopulation abundance [5],z-score of subpopulation abundance [6],z-score of subpopulation abundance [7],z-score of subpopulation abundance [8],z-score of subpopulation abundance [9],z-score of subpopulation abundance [10],z-score of subpopulation abundance [11],z-score of subpopulation abundance [12],z-score of subpopulation abundance [13],z-score of subpopulation abundance [14],z-score of prototroph abundance [15],z-score of subpopulation abundance [16],z-score of subpopulation abundance [17]
CCOC(=O)OC(C)OC1=C(C(=O)Nc2ccccn2)N(C)S(=O)(=O)c2ccccc21 (stereo not drawn) [Ampiroxicam],12.3 ± 0.37,0,-0.79,-0.19,-0.67,-0.5,-0.62,0.08,-0.64,-0.83,-0.48,-0.42,-0.78,,,,
COc1cccc2c1C(=O)c1c(O)c3c(c(O)c1C2=O)C[C@@](O)(C(=O)CO)C[C@@H]3O[C@H]1C[C@H](N)[C@H](O[C@@H]2CCCCO2)[C@H](C)O1 [Pirarubicin],,-12,5.25,-1.05,4.15,-5.17,4,-3.46,0.37,2.71,-1.83,-0.26,1.36,-3.84,,,
CCOC(=O)C1=C(COCCN)NC(C)=C(C(=O)OC)C1c1ccccc1Cl (stereo not drawn) [Amlodipine],13 ± 0.37,3.04,-7,3.95,,4.86,-7.36,-8.26,5.86,-3.87,-6.23,-4.72,-1.8,8.35,2.13,4.02,9.49
O=C(Cn1cnnn1)N[C@@H]1C(=O)N2C(C(=O)O)=C(CSc3nncs3)CS[C@H]12 [Ceftezole],12 ± 0.2,-1.1,0.9,-1.12,,-1.26,-0.51,-0.37,-0.41,-0.25,-1.25,0.28,0.55,-0.52,,-0.41,-0.2
CC1=C(C(=O)O)N2C(=O)[C@@H](NC(=O)[C@H](N)C3=CCC=CC3)[C@H]2SC1 [Cephradine monohydrate],11.9 ± 0.16,-0.02,1.31,-0.1,0.27,-0.39,0.11,,-0.62,-0.12,-0.61,-0.79,0.01,-0.77,,,
NC[C@H]1O[C@H](O[C@H]2[C@H](O)[C@@H](O[C@H]3O[C@H](CO)[C@@H](O)[C@H](N)[C@H]3O)[C@H](N)C[C@@H]2N)[C@H](N)C[C@@H]1O [Tobramycin],11.72 ± 0.043,0.73,0.79,,,-0.2,0,0.54,-0.46,-0.41,0.03,-0.69,-1.08,-0.17,0.02,-0.45,-1.18
Cc1[nH]cnc1CN1CCc2c(c3ccccc3n2C)C1=O [Alosetron Hydrochloride],12 ± 0.2,0.38,1.4,-0.22,1.07,0.69,0.97,,0,-0.13,,-0.03,1.5,0.27,-0.91,,0.08
CN(Cc1cnc2nc(N)nc(N)c2n1)c1ccc(C(=O)N[C@@H](CCC(=O)O)C(=O)O)cc1 [Methotrexate],,-4.24,-2.91,8.39,-1.77,6.94,1.71,,6.68,4.61,0,0.73,6.15,1.07,-1.88,,
CC/C(=C(\c1ccccc1)c1ccc(OCCN(C)C)cc1)c1ccccc1 [Tamoxifen Citrate],11.7 ± 0.14,-1.11,0.72,1.16,,0.16,0.74,,0.64,0.36,1.07,0.58,-0.65,-0.23,-0.56,-0.42,-0.48
Clc1ccccc1C(c1ccccc1)(c1ccccc1)n1ccnc1 [Clotrimazole],11.89 ± 0.097,4.9,-0.04,6.9,-0.93,6.05,6.35,18.8,,3.78,,5.41,9.79,1.9,,,15.2
CCOc1cc(N)c(Cl)cc1C(=O)NCC1CN(Cc2ccc(F)cc2)CCO1 (stereo not drawn) [Mosapride Citrate],12.5 ± 0.12,0.17,0.31,-0.34,,0.32,0.11,0.37,0.35,0.02,0.97,0.54,1.04,-0.05,-0.84,0.92,0.62
CN1CCCN=C1/C=C/c1cccs1 [Pyrantel Pamoate],12.8 ± 0.19,1.45,0.04,,,0.03,0.04,-1.25,-0.22,0.47,-0.34,-0.44,-0.17,-0.65,0.2,-0.64,0.61
CCCCCCCCCC(=O)N[C@@H](Cc1c[nH]c2ccccc12)C(=O)N[C@H](CC(N)=O)C(=O)N[C@@H](CC(=O)O)C(=O)N[C@@H]1C(=O)NCC(=O)N[C@@H](CCCN)C(=O)N[C@@H](CC(=O)O)C(=O)N[C@H](C)C(=O)N[C@@H](CC(=O)O)C(=O)NCC(=O)N[C@H](CO)C(=O)N[C@@H]([C@H](C)CC(=O)O)C(=O)N[C@@H](CC(=O)c2ccccc2N)C(=O)O[C@@H]1C [Daptomycin],12.2 ± 0.16,0.17,-1.42,1.36,-0.76,,0.29,-0.81,2.68,1.3,0.77,,-0.99,1.51,,,
COc1ccc(CNc2nc(N3CCC[C@H]3CO)ncc2C(=O)NCc2ncccn2)cc1Cl [Avanafil],12.5 ± 0.16,0.21,0.68,-0.56,-0.03,0.22,0.11,0.93,-0.55,0.58,0.44,-0.38,-0.54,-0.5,-0.15,,
N=C(N)NC(=O)c1nc(Cl)c(N)nc1N [Amiloride HCl dihydrate],12.1 ± 0.19,3.23,-3.02,0.83,-3.52,1.29,-2.8,-3.7,0.71,-1.34,,-1.62,-0.95,2.66,1.39,,0.23
